# Target: EHD3
# Assay: pooled miR-30 sensor sort-seq; sequence = guide strand
# Details: shRNA
row,Sequence,sensor-assay potency score (higher = more potent)
1,AAACTCGTCGTCGTCCAGCATG,-1.38
2,TTTCTTGGGATCCACCACCAGG,-1.36
3,TTGATGAGGTCGTTGAGCTTGC,0.159
4,TAGAAGATCTCGTCGTACATGG,-0.19
5,TTCAGCACCACTCGCATCTTGT,-0.387
6,TGCAAACTCGTCGTCGTCCAGC,-1.01
7,TTGACCAGCTCCTTCTTCTTGT,0.288
8,TTCTTCTTGTTGTCCTTCCCGA,-0.7
9,TCGAAGAGCAGAATGATGCGGT,0.407
10,TAGGAAAGAACAGAGCTCCTGG,0.716
11,TTGATGACTTCTGAGAACTCAT,-0.245

# Target: EHMT2
# Assay: as above
# Details: shRNA
row,Sequence,sensor-assay potency score (higher = more potent)
1,TTGAGTTGAAGCGCAAACCACA,-1.4
2,TGAGTGGACATCATCACTCATG,-1.27
3,TTGCTCTGCTGGTCGCTCTGGA,-0.425
4,TTGAGCTTCAGAAGCATCCTCC,0.398
5,ATCCTTGTTGTCTAAGTCGAAG,-1.84
6,TTAGTTGTTCAGTTAGAGCTTC,0.313
7,TTCTTCTTGGCCTTGCGCCGGC,-0.437
8,TTGACGTCCACCTGTCCTGTGC,-0.646
9,TTACACTCGAAAATCAGCGGAG,-0.173
10,TTCATGGTGGACGTCTCGCAGT,-1.22
11,TAGCATGCGGATCACCTCGATG,-1.39
12,TAGAGCTTCAACTTCAGACTTG,0.68

# Reference: the OligoGym collection
